Assay outcomes: PubChem, several laboratories
Only some compounds are listed: those with a hit (about 4% of all), similar ones and a draw of the others.
aDG glyco act: activators of alpha-DG glycosylation, primary screen, uHTS, Pro5-aDG cells, AlphaScreen; alpha-DG glycosylation AlphaScreen (IIH6); 0% Pro5, 100% B10-LARGE cell signal; activation, % at 10 µM; actives 0.22% (n = 360,000);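 active = activation of at least 8% versus controls, or a plate z-score of at least 8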;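 note: Pro5 are CHO cells carrying HIG-tagged alpha-DG that lacks glycosylation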
NR3A LBD binder: binders of NR3A ligand-binding domain, primary screen, biophysical, differential scanning fluorimetry, uHTS; Glutamate receptor ionotropic, NMDA 3A (GRIN3A) ligand-binding domain; AID 1259313, 2017; NR3A LBD differential scanning fluorimetry, Tm shift; 0% = protein alone, 100% = glycine-bound protein; actives 2.5% (n = 340,000); Tm shift relative to glycine control, % at 25 µM;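 active = melting temperature shift of at least 10% of the positive control shift, at one fixed dose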
FAS TE block: FAS thioesterase domain inhibitors, primary screen, biochemical, fluorescence intensity, uHTS | actives 0.67% (n = 360,000) | recombinant FAS-TE, OMFH fluorogenic substrate, fluorescence endpoint | Fatty acid synthase (Homo sapiens), P49327 | inhibition, % at 15 µM;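 active = compounds whose normalised, plate-corrected inhibition of enzyme fluorescence in the single-dose primary screen is 50% or more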
ADAM10 inh: human ADAM10 inhibitors, primary screen, biochemical, QFRET, HTS. Disintegrin and metalloproteinase domain-containing protein 10 (Homo sapiens), O14672. recombinant ADAM10, EDANS/DABCYL FRET peptide cleavage, 3 h. inhibition, % at 7 µM. actives 0.62% (n = 370,000);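 active = inhibition above a per-campaign cutoff equal to the mean of compounds falling between control-based bounds plus 3 SD, cut at about 20% in these data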
ADAM17 inh: ADAM17 inhibitors, primary screen, biochemical, QFRET | Disintegrin and metalloproteinase domain-containing protein 17 (Homo sapiens), P78536 | recombinant ADAM17, EDANS/DABCYL FRET peptide cleavage | inhibition, % at 6.95 µM | actives 0.83% (n = 370,000);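 active = inhibition above the mean of compounds lying between control limits plus 3 SD, set per campaign, cut at about 8.5% in these data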
Target sequence (P78536 215-824 limits assumed): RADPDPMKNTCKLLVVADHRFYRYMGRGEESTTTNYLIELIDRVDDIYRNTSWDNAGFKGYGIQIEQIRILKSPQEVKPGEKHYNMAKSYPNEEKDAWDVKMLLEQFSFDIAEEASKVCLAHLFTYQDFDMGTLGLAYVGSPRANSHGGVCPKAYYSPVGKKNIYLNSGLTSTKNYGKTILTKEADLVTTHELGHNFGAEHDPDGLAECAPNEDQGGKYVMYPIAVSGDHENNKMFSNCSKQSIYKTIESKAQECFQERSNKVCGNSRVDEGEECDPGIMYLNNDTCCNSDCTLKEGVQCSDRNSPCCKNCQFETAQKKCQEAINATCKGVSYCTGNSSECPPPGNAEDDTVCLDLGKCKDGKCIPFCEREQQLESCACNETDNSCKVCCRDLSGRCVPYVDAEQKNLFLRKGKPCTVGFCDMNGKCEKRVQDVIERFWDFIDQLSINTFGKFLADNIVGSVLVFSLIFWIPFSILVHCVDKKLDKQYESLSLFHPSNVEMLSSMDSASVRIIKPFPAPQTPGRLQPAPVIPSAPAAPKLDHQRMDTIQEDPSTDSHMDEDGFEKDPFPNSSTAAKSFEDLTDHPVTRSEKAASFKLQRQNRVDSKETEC
FAS-TE inh conf: FAS thioesterase domain inhibitors, confirmation, biochemical, fluorescence intensity, single concentration. shares compounds with FAS TE block. recombinant FAS-TE, OMFH fluorogenic substrate. actives 45% (n = 2,300). inhibition, % at 15 µM. AID 624325, 2012;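 active = compounds inhibiting the enzyme by at least 50% at 15 µM in any one of the replicates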
Hits are given with their value; i = inactive; nt = not tested or not shown.

SMILES	aDG glyco act	NR3A LBD binder	FAS TE block	ADAM10 inh	ADAM17 inh	FAS-TE inh conf
COc1ccc([N+](=O)[O-])cc1C(=O)NCCOc1ccc(Cl)cc1	i	i	63	i	i	68
O=C(NC1CC2CCCC(C1)N2Cc1ccccc1)c1cccc(F)c1 (configuration not stated)	i	i	i	i	i	nt
COc1cccc(Oc2ccc(N)cn2)c1	i	i	i	i	i	nt
COC(=O)c1cc([N+](=O)[O-])c(-n2cncn2)c([N+](=O)[O-])c1	i	i	57	i	i	i
O=[N+]([O-])c1cccc(OCCN2CCC(Cc3ccccc3)CC2)c1	i	i	63	i	i	67
CCN1C(C)=C(C)S/C1=C1\SC(=S)N(N)C1=O	i	i	i	i	i	nt
CC(=O)Nc1cccc(NC(=O)c2cc(-c3cccnc3)nc3ccc(Br)cc23)c1	i	i	i	i	i	nt
CCNC(=O)NC(=O)COC(=O)CCCSc1nc2ccccc2[nH]1	i	i	i	i	i	nt
CCOc1ccccc1C(=O)Nc1cc(OC)ccc1OC	i	i	i	i	i	nt
Fc1ccc(F)c(C2=NNC(=Nc3ccccc3F)SC2)c1	i	i	i	i	i	nt
O=C(COC(=O)CCc1c[nH]c2ccccc12)Nc1cc([N+](=O)[O-])ccc1Cl	i	i	56	i	i	55
O=C(OCC(=O)N1CCN(c2ccccc2)CC1)c1cccc([N+](=O)[O-])c1	i	i	53.6	i	i	57.2
CCCc1nnc(SCC(=O)N2C(C)CCCC2C)n1CCCOC (configuration not stated)	i	i	i	i	i	nt
O=C(COc1ccc2c(-c3ccccc3)cc(=O)oc2c1)N[C@@H](Cc1c[nH]c2ccc(O)cc12)C(=O)O	i	i	74	i	i	70
CC(C)CC(=O)Nc1nc(-c2ccc(S(=O)(=O)N3CCOCC3)cc2)cs1	i	i	52	i	i	i
CC(C)(C)OC(=O)NCc1ccc(CNC(=O)c2[nH]cnc2C(=O)NCC(=O)OCc2ccccc2)cc1	i	i	66	i	i	76
COc1cccc(-n2nnnc2SCC(=O)Nc2cccc(NC(C)=O)c2)c1	i	i	i	i	i	nt
O=[N+]([O-])c1ccc2ncnc(N3CCN(Cc4ccc5c(c4)OCO5)CC3)c2c1	i	i	82	i	i	87
CCN(C[C@H]1N[C@@](Cc2ccccc2)(C(=O)OC)[C@H]2C(=O)N(C)C(=O)[C@@H]12)S(=O)(=O)c1ccc(-c2ccccc2)cc1	i	i	51.6	i	i	i
O=C1CN(C(=O)c2cc([N+](=O)[O-])ccc2Cl)C(c2ccccc2)c2cc(F)ccc2N1 (configuration not stated)	i	i	86	i	i	88
O=C(CSc1nc2ccccc2n1S(=O)(=O)c1cccc([N+](=O)[O-])c1)NCCc1ccccc1	i	i	76.1	i	i	69.1
COC(C(=O)Nc1ccc(S(=O)(=O)Nc2ccc(F)cc2)cc1)c1ccccc1 (configuration not stated)	i	i	i	i	i	nt
O=C(Nc1ccccc1Cl)c1cccs1	i	i	i	i	i	nt
COC1=C(Nc2ccccc2)C(=O)C(OC)=C(Nc2ccccc2)C1=O	i	i	i	i	i	nt
COc1ccc(-c2csc(NS(=O)(=O)c3ccc([N+](=O)[O-])cc3)n2)cc1	i	i	i	i	i	nt
SMILES	aDG glyco act	NR3A LBD binder	FAS TE block	ADAM10 inh	ADAM17 inh	FAS-TE inh conf
COc1ccc([C@@H]2[C@@H]3C(=O)N(C(C)(C)C)C(=O)[C@@H]3[C@]3(Cc4ccc(Cl)cc4)C(=O)N(c4cccc(C)c4)C(=O)N23)cc1	i	i	83	i	i	i
CC1C(=O)N(c2ccc(S(=O)(=O)N(C)C)cc2)C1(/C=C/c1ccccc1)C(=O)NC1CCCC1 (configuration not stated)	i	28	61	i	i	i
CCCCC(=O)Nc1nc(-c2ccc(S(=O)(=O)N3CCOCC3)cc2)cs1	i	i	88	i	i	91
COc1ccccc1Oc1cn[nH]c1-c1ccc(OCC(=O)NN)cc1O	i	i	i	i	i	nt
COc1ccc(S(=O)(=O)N(CCc2ccccc2)CC(=O)N/N=C/c2ccc3c(c2)OCO3)cc1	i	i	i	i	i	nt
C=CCn1c(COc2ccccc2F)nnc1SCC(=O)c1c[nH]c2ccccc12	i	i	i	i	i	nt
Cc1nc(N2CCN(c3ccccn3)CC2)c2c(C)c(C(=O)Nc3c(C)cc(Br)cc3C)sc2n1	i	i	73	i	i	i
COc1ccc(N2C(=O)NC3CC2(C)Oc2ccc(Br)cc23)cc1OC (configuration not stated)	i	i	59	i	i	74
Cc1csc2c(=O)sc(NC(=O)c3ccc(F)cc3Cl)nc12	i	i	84	i	i	i
O=C1OC(N2CCN(Cc3ccccc3)CC2)c2ccccc21 (configuration not stated)	i	i	i	i	i	nt
COc1ccccc1/C=N/NC(=O)CCSc1ccccc1	i	i	i	i	i	nt
C=CCN1C(=O)/C(=C/c2ccc(OC(C)=O)c(OCC)c2[N+](=O)[O-])SC1=S	i	i	75	i	i	46
O=C(Nc1ccc2c(c1)OCO2)Nc1ccc2c(c1)OCO2	i	i	i	i	i	nt
CCOc1ccc(/C=C2\SC(N3CCc4ccccc4C3)=NC2=O)cc1	i	i	i	i	i	nt
O=C(COC(=O)c1cccc([N+](=O)[O-])c1)NC1CCCC1	i	i	61.1	i	i	67.6
COc1cc(OC)c(N(C)S(=O)(=O)c2cccc(C(=O)Nc3nccs3)c2)cc1Cl	i	i	66	i	i	i
